Source: PubChem BioAssay (National Center for Advancing Translational Sciences (NCATS))
ALDH1A1 inh – inhibitors of human aldehyde dehydrogenase 1A1 | AID 1030 | 220,000 compounds, 7.3% hits | Potency, µM (doses to about 75.3 µM), without a hit: top-dose activity, negative = inhibition, most hits filed as inhibitors | Purified ALDH1A1, NADH fluorescence, propionaldehyde substrate;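 also: potency is read from the fitted curve at half-maximal effect; plate controls were no enzyme wells and a reference inhibitor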
Lamin A splicing – changes lamin A minigene splicing in HeLa cells; HeLa LMNA splicing GFP/RFP minigene ratio, 48 h; Potency, µM (doses to about 46.1 µM), inactives show top-dose ratio change, negative = inhibition, usual class: inhibitors; 200,000 compounds, 0.01% hits; AID 1487; active = well fitted inhibition curve with a large enough effect in the signal ratio, with a control signal flat, not every such curve was filed as active; inconclusive = small, poorly fitted or top-dose-only effect, or effect the other way, or a change in a side signal; the % refers to the signal ratio; also: potency is read from the fitted curve at half-maximal effect
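S3 HeLa stable clones carrying a lamin A-EGFP splicing minigene plus DsRed2 were seeded at 600 cells/well in Opti-MEM with 2% FBS, pin-dosed and incubated 48 h at 37°C. Acumen cytometry (488 nm) gave the GFP/RFP total-intensity ratio.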
12-hLO inh – 12-hLO (ALOX12) enzyme inhibition; P18054; purified 12-hLO, xylenol orange hydroperoxide absorbance; Potency, µM (top dose mostly 57.1 µM), without a hit: top-dose activity change, negative = inhibition, hits mostly inhibitors; 150,000 compounds, 0.12% hits; active = well fitted inhibition curve with a large enough effect; inconclusive = small, poorly fitted or top-dose-only effect; also: potency is read from the fitted curve at half-maximal effect; nearly all actives have a fitted effect of over 55% in size
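Hydroperoxide output read as Fe(III)-xylenol orange absorbance, 573-to-405 nm ratio, after 30 min reaction with 40 uM arachidonic acid. Enzyme: 150 nM purified human 12hLO, 15 min compound preincubation; 25 mM Hepes pH 7.0, room temperature.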
PNC assembly inh – inhibitors of perinucleolar compartment assembly | 140,000 compounds, 3.1% hits | AID 2417 | PC3M PTB-GFP, PNC prevalence imaging, 16 h; stronger effect = lower value | activity change (PNC), negative = inhibition, % at 10 µM;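 active = readout at or below -70, meaning at least 70% loss of cells showing the perinucleolar compartment, a nuclear body marking cancer cells; inconclusive = readout between -30 and a set limit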;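 also: plate controls were DMSO wells for no effect and camptothecin positive control wells for full effect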
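Read-out is percentage of cells bearing a perinucleolar compartment, from automated 20x imaging of fixed, Hoechst-stained PC3M PTB-GFP cells. Cells were seeded 4 h, then exposed 16 h to compound (23 nl of library stock) in duplicate plates.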
HPGD inh – HPGD (human) dehydrogenase inhibition | P15428 | purified HPGD, NADH fluorescence kinetic, PGE2 substrate | Potency, µM, for inactives: top-dose activity change, negative = inhibition, hits mostly inhibitors | 150,000 compounds, 4.3% hits | AID 894; also: potency is read from the fitted curve at half-maximal effect
Target sequence (P15428 whole entry, looked up): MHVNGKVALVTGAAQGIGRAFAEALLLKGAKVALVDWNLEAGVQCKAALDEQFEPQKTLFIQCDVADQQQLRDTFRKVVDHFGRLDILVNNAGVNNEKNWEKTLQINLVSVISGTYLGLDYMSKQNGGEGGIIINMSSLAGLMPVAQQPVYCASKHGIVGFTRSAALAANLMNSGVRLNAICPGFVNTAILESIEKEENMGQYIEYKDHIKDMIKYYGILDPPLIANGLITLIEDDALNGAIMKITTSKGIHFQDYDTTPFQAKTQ
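20 nM HPGD preincubated 15 min at room temperature with compound in 50 mM Tris-HCl pH 8, 0.01% Tween 20. Started with 1 mM NAD+ and 30 uM prostaglandin E2; NADH fluorescence (360/450 nm) read 5 times over 30-s intervals, last minus first.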
* marks the source's active call; other numbers are inactive results; ? = inconclusive; . = no result shown; ! = not active in a repeat; [ ] = remark or other dose. Rows were chosen to be rich in hits. Some 10% of all compounds tested hit in one or more screens of this group. Unless noted, calls follow the shape of the dose curve; as a rule, active = well fitted inhibition curve with a large enough effect (not every such curve was filed as active); inconclusive = small, poorly fitted or top-dose-only effect, or another doubt; inactive = no such curve, though single readings can be large or run the other way. Unless noted, % is scaled to controls: 0 for no effect and ±100 for the full control effect.

SMILES	ALDH1A1 inh	Lamin A splicing	12-hLO inh	PNC assembly inh	HPGD inh
CC(C)n1c(=O)c(C=Nc2ccc(Cl)cc2)c(O)n(Cc2ccco2)c1=O	?	7%	-1%	-16	?
CN(C)[C@@H]1C(=O)C(C(N)=O)=C(O)[C@@]2(O)C(=O)C3=C(O)c4c(O)cccc4[C@@](C)(O)[C@H]3[C@H](O)[C@@H]12	28µM*!	?	-8%	33	7.1µM*
O=C(NCc1ccccn1)c1ccccc1Cl	?	-4%	6%	15	6.3µM*
COc1cccc(CN2CCN(C(=O)COc3ccc4ccccc4c3)CC2)c1	25µM*	?	-3%	12	-7%
Brc1ccc(Oc2ccc(Br)cc2Br)c(Br)c1	?	.	-1%	.	-4%
COc1ccc(-n2c(O)c(/C=C/C=Nc3ccccc3)c(=O)[nH]c2=O)cc1	-7%	?	-1%	26	-27%
CN1[C@@H]2CC[C@H]1CC(O[C@@H](c1ccccc1)c1ccccc1N)C2 (stereo partly specified)	.	.	3%	.	.
CC[n+]1c(-c2ccccc2)c2cc(N)ccc2c2ccc(N)cc21	-8%	?	0%[0.00818 µM]	.	35µM*!
O=c1c2ccccc2nc(-c2ccoc2)n1-c1ccccc1Cl	16µM*	?	0%	12	-20%
O=C(CNC(=O)c1ccccc1)Nc1ccc(Br)cc1C(=O)c1ccccc1	-5%	-12%	1%	-30	-14%
CCOC(=O)C1=C(NC(=S)NC(=O)c2ccccc2)c2ccccc2CC12CCCC2	22µM*	?	?	64	-12%
O=C(c1ccc2nc(-c3ccco3)c(-c3ccco3)nc2c1)N1CCC2(CC1)OCCO2	?	-5%	-3%	7	?
CC(C)n1c(=O)c(C=Nc2ccc(F)cc2)c(O)n(Cc2ccco2)c1=O	11µM*	10%	-3%	?	-30%
O=C(c1csc2c1CCCCC2)N1CCC2(CC1)OCCO2	8.9µM*	5%	-5%	?	?
O=C(c1ccccc1)c1ccc(N=Nc2c(O)[nH]c(=O)[nH]c2=O)cc1	?	-23%[46 µM]	.	.	.
CN1Cc2c(ccc3c2OCO3)C2C(O)Cc3cc4c(cc3C21)OCO4 (stereo unspecified)	4%	?	2%	.	1%
Cc1ccc(-n2nc(C)c3c2NC(=O)CSC3c2ccc3c(c2)OCO3)cc1 (stereo unspecified)	?	7%	?	48	18µM*
CCCCC/C=C\C[C@@H](/C=C/C=C\C/C=C\CCCC(=O)O)OO	3%	.	-3%	.	-5%
O=C(O)c1ccccc1O	?	-3%	1%	?	?
O=C(O)CN1CCN(CC(=O)O)CC(=O)[O][Hg][O]C(=O)C1	1.6µM*	.	0.28µM*	.	0.04µM*
Cc1nc2cc([N+](=O)[O-])ccc2c(=O)n1-c1ccccc1[N+](=O)[O-]	32µM*	.	.	.	.
N#CCCCC[N+]12CN3CN(CN(C3)C1)C2	2%[13.5 µM]	.	3%[11.4 µM]	.	1%
COc1cc2c(cc1OC)[C@@]13CCN4C=C5CCO[C@H]6CC(=O)N2[C@@H]1C6[C@H]5C[C@H]43 (stereo partly specified)	11%[13.5 µM]	.	.	.	-9%
Nc1nc(N)c(N=Nc2ccc([As](=O)(O)O)cc2)c(=O)[nH]1	2%[13.5 µM]	.	5%[11.4 µM]	.	-1%
CCC[CH2][Sn]([Cl])([Cl])[Cl]	?	.	3%	.	-3%
SMILES	ALDH1A1 inh	Lamin A splicing	12-hLO inh	PNC assembly inh	HPGD inh
CN(N=O)c1ccc(O)c(O)c1	16µM*	?	-21%	.	8.9µM*
COc1cc(NC(=S)N2CCOCC2)c(OC)cc1Cl	?	4%[46 µM]	.	.	.
COc1ccc(C(=O)c2c(C)n(CCN3CCOCC3)c3cc(I)ccc23)cc1	5µM*	.	-3%	.	-9%
CN1CCCC(C(=O)c2ccccc2)C1 (stereo unspecified)	8%	-6%	3%	82	-8%
COc1ccc(OCC(=O)N2CCN(Cc3ccc4c(c3)OCO4)CC2)cc1	1%	8%[46 µM]	.	.	.
CC(Cl)CCl (stereo unspecified)	4%	.	-1%	.	-1%
C[C@H]1O[C@H](O[C@H]2[C@H](O)[C@@H](O)[C@@H](O)[C@H](O)[C@@H]2O)[C@@H](N)C[C@@H]1NC(=N)C(=O)O	?	?	-5%	.	-1%
Nc1nc(N)c(N=Nc2ccc([As](=O)(O)O)c(O)c2)c(N)n1	9%[13.5 µM]	.	2%[11.4 µM]	.	-3%
CCC(Cl)[N+](=O)[O-] (stereo unspecified)	?	.	-1%	.	1%
Cn1c(O)c(C(c2ccccn2)c2c(O)n(C)c(=S)n(C)c2=O)c(=O)n(C)c1=S	?	6%	1%	49	-2%
O=C(c1ccc(CS(=O)(=O)c2ccccc2)o1)N1CCC2(CC1)OCCO2	22µM*	-11%	3%	25	-6%
Cc1c(N=Nc2c(O)[nH]c(=S)[nH]c2=O)c(=O)n(-c2ccccc2)n1C	22µM*	-13%	2%	87	28µM*
CC(=O)[C@H]1CC[C@H]2[C@@H]3CCC4=CC(=O)CC[C@]4(C)[C@H]3CC[C@]12C	11µM*!	?	-7%	56	0%
CC1CC(OP(O)(=S)c2ccc(N(C)C)cc2NC(=O)c2cccs2)CC(C)(C)C1 (stereo unspecified)	4µM*	.	.	.	.
Nc1nc(=S)c2ncn(C3OC(CO)C(O)C3O)c2[nH]1 (stereo unspecified)	7.9µM*	-20%[46 µM]	.	.	.
Cc1cccc(CN2CCN(CC(=O)N3CCC4(CC3)OCCO4)C2=O)c1	8%	0%	1%	-7	-6%
S=c1[nH]nc(-c2ccco2)n1/N=C/c1cccs1	25µM*	-8%	-8%	-24	28µM*
O=Cc1cn(Cc2ccccc2F)c2ccccc12	0.45µM*	.	.	.	.
O=C(NCc1ccc(C(=O)N2CCC3(CC2)OCCO3)cc1)c1ccc2c(c1)OCO2	8%	9%	0%	7	-18%
